The values below come from PubChem BioAssay.

Calls of active or inactive are those of the source. No stated cut-off is given here; in the data, active means fold change permeability below about 0.7 or above about 1.3; inactive means in between.

The test can be described thus: modulators of brain endothelial barrier permeability, primary screen, cell-based, FITC-avidin fluorescence, HTS (AID 1963498). Further: test concentration not given here. Conditions: actives lie on both sides.
For the molecule `NC1(C(=O)O)CCc2cc(C(=O)O)ccc21` (configuration not stated), the fold change permeability is 1.1 (inactive).

For `O=C1Nc2ccc(I)cc2/C1=C/c1cc(Br)c(O)c(Br)c1`, the fold change permeability was 0.7 (active).

Consider `C[C@H](Cc1ccc(O)c(O)c1)[C@@H](C)Cc1ccc(O)c(O)c1`, for which the fold change permeability is 1 (inactive).

With `O=c1cc(-c2cccc3c2Sc2ccccc2S3)oc(N2CCOCC2)c1`, the fold change permeability was 1 (inactive).

Take `CCOC(=O)c1c(CSc2ccccc2)n(C)c2cc(Br)c(O)c(CN(C)C)c12`: the fold change permeability was 1.4 (active).

For `Cc1ccc2c(c1CCC(=O)O)CC[C@@H](NS(=O)(=O)c1ccc(Cl)cc1)C2`, the fold change permeability is 0.8 (inactive).

`O=C1N/C(=N/S(=O)(=O)c2cccc3ccccc23)S/C1=C\c1ccc(Br)cc1`: the fold change permeability is 1.3 (active).

Turning to `O=C(NCCN1CCOCC1)c1ccc(Cl)cc1`, the fold change permeability was 0.8 (inactive).

With `CN=C(N)NCCC[C@H](N)C(=O)O`, the fold change permeability was 0.8 (inactive).

On to `CC[C@@]1(O)C(=O)OCc2c1cc1n(c2=O)Cc2cc3c(CN(C)C)c(O)ccc3nc2-1`, for which the fold change permeability was 1 (inactive).

For the molecule `NC(N)=NC(=O)c1nc(Cl)c(N2CCCCCC2)nc1N`, the fold change permeability was 1.1 (inactive).

Take `O=c1c2ccccc2nc2n1CCc1c-2[nH]c2ccccc12`: the fold change permeability is 1.8 (active).

As for `CSC(N)=NCCC[C@H](N)C(=O)O`, the fold change permeability was 0.7 (active).

Regarding `C[C@]12CCC(=O)C=C1C=C[C@@H]1[C@@H]2CC[C@@]2(C)[C@H]1CC[C@@]21CCC(=O)O1`, the fold change permeability was 1.1 (inactive).

In the case of `Cc1cc(C(=O)Cn2cc(C#N)ccc2=O)c(C)n1Cc1ccccc1`, the fold change permeability is 1.7 (active).

`Cc1ccc(S(=O)(=O)NC(=O)NN2CCCCCC2)cc1`: the fold change permeability was 1 (inactive).

As for `CN1CCC(=C2c3ccccc3CC(=O)c3sccc32)CC1`, the fold change permeability is 1.4 (active).
